6 compounds from PubChem BioAssay (Tox21) can be followed below.

The nature of assay [1]: Human pregnane X receptor (PXR) small molecule agonists, qHTS cell viability counter screen (AID 1346977). Further: nearly all actives have a fitted effect of over 50% in size. Further: potency means the concentration at half of the fitted maximal effect. Summed up: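 PXR-Luc HepG2 cells (2,000/well, 5% charcoal-stripped FBS) preincubated 5 hr, then exposed to compounds 24 hr at 37 C. Viability read in the same wells by CellTiter-Fluor fluorescence, reagent added at 23 hr, 1 hr incubation.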
For orientation: Quantitative high-throughput screening tests each substance at several concentrations.

Assay [2] is described as follows: Caspase-3/7 induction in HepG2 cells by small molecules, qHTS assay (AID 1346978). Further: nearly all actives have a fitted effect of over 15% in size. Further: potency means the concentration at half of the fitted maximal effect. Summed up: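 Wild-type HepG2 cells, 2,000/well, settled 5 hr at 37 C and 5% CO2, then compound-treated for 17 hr; caspase-3/7 activity read by luminescent Caspase-Glo 3/7 after 30 min at room temperature.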
Assay [3] in a line: Caspase-3/7 induction in CHO-K1 cells by small molecules, qHTS cell viability counter screen (AID 1346979). Further: nearly all actives have a fitted effect of over 35% in size. Further: potency means the concentration at half of the fitted maximal effect. The essentials: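 Wild-type CHO-K1 cells (1,500/well) treated with compound after 5 h plating; after 16 h at 37C, viability read as CellTiter-Fluor fluorescence following 1 h reagent incubation, in the same wells as the caspase read.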
Assay [4] can be described thus: Caspase-3/7 induction in CHO-K1 cells by small molecules, qHTS assay (AID 1346980). Further: nearly all actives have a fitted effect of over 15% in size. Further: potency means the concentration at half of the fitted maximal effect. The essentials:
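Wild-type CHO-K1 cells exposed to compounds for 17hr at 37 C, 5% CO2. Caspase-3/7 activity then measured by Caspase-Glo 3/7 luminescence after 30min at room temperature.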

The nature of assay [5]: Caspase-3/7 induction in HepG2 cells by small molecules, qHTS cell viability counter screen (AID 1346981). Further: nearly all actives have a fitted effect of over 30% in size. Further: potency means the concentration at half of the fitted maximal effect. Summed up:
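In this quantitative HTS counter screen, compounds delivered in DMSO were left on unmodified HepG2 cells for 16 hr at 37 C. Viability was then determined fluorometrically with CellTiter-Fluor, in parallel with caspase-3/7 induction in the same wells.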

The target of assay [6] is Nuclear receptor subfamily 1 group I member 2 (Homo sapiens) (UniProt O75469). The assay can be described thus: Human pregnane X receptor (PXR) small molecule agonists, qHTS assay (AID 1346982). Further: nearly all actives have a fitted effect of over 35% in size. Further: potency means the concentration at half of the fitted maximal effect. The essentials: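 Reporter HepG2 cells expressing PXR-Luc are cultured in charcoal-stripped FBS (5%), treated with compounds for 24 hr at 37 C, and assayed by ONE-Glo luminescence after 30 min at room temperature.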

Assay [7] addresses Acetylcholinesterase (Homo sapiens) (UniProt P22303). In words: Acetylcholinesterase (AChE) small molecule antagonists: colormetric cell-based qHTS assay (AID 1347395; calls by dose curve; further: on the % scale 0 is the no-effect control and ±100 the full control effect; nearly all actives have a fitted effect of over 30% in size). Summed up:
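SH-SY5Y cells attached overnight, exposed to compound 30 min at 37 C, then given DTNB/acetylthiocholine; after 90 min at 37 C, colorimetric thiocholine read gives cellular AChE activity.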

The target is the same in assay [8]. In words: Acetylcholinesterase (AChE) small molecule antagonists: enzyme-based qHTS assay (AID 1347397; calls by dose curve; further: on the % scale 0 is the no-effect control and ±100 the full control effect; nearly all actives have a fitted effect of over 55% in size). The conditions noted are these: Potency: AChE enzyme activity inhibition. Summed up:
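In this quantitative HTS, compounds from the Tox21 10K collection were preincubated 30 min at ambient temperature with recombinant human AChE dispensed at 50 mU/mL. Hydrolysis of acetylthiocholine was then followed for 10 min by DTNB colour development.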

Assay [9] has the same target. In words: Acetylcholinesterase (AChE) small molecule antagonists: fluorescence cell-based qHTS assay (AID 1347398; calls by dose curve; further: on the % scale 0 is the no-effect control and ±100 the full control effect; nearly all actives have a fitted effect of over 50% in size). The conditions noted are these: Potency: AChE activity. The essentials:
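Cells (SH-SY5Y) attached overnight, were dosed with compound or DMSO vehicle for 30 min at 37 C, and then incubated 40 min at room temperature with acetylthiocholine and Thiolite Green; green fluorescence indexed AChE activity.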

For assay [10] the target is unchanged. The assay can be described thus: Acetylcholinesterase (AChE) small molecule antagonists: enzyme-based qHTS assay with human liver microsomes (AID 1347399; calls by dose curve; further: nearly all actives have a fitted effect of over 60% in size; further: potency means the concentration at half of the fitted maximal effect; on activity change, negative = inhibition: on the % scale 0 is the no-effect control and ±100 the full control effect). Conditions: Potency: qHTS inhibition. Summed up: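 Recombinant human AChE (50 mU/mL in the enzyme mix) and human liver microsomes (0.25 mg/mL final) were preincubated with compound and NADPH (0.25 mg/mL final) for 30 min at 37 C. Acetylthiocholine/DTNB was then added; thiocholine was read colorimetrically after 10 min at room temperature.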

The target in assay [11] is Cytochrome P450 2D6 (Homo sapiens) (UniProt P10635). The assay can be described thus: Cytochrome P450 Family 2 Subfamily D Member 6 (CYP2D6) small molecule antagonists: luciferase reporter qHTS assay (AID 1671196). Further: nearly all actives have a fitted effect of over 50% in size. Further: potency means the concentration at half of the fitted maximal effect. On activity change, negative = inhibition: series mostly up to about 120 µM; on the % scale 0 is the no-effect control and ±100 the full control effect. Summed up:
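Test chemicals meet CYP2D6 plus proluciferin substrate (10 min, RT); NADPH regenerating solution then drives turnover for 1 h. Detection reagent halts the reaction; luminescence measured after 20 min.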
For orientation: A reporter such as luciferase makes a cellular process visible.

Assay [12] concerns the target Cytochrome P450 2C19 (Homo sapiens) (UniProt P33261). In words: Cytochrome P450 Family 2 Subfamily C Member 19 (CYP2C19) small molecule antagonists: luciferase reporter qHTS assay (AID 1671197). Further: nearly all actives have a fitted effect of over 65% in size. Further: potency means the concentration at half of the fitted maximal effect. On activity change, negative = inhibition: series mostly up to about 120 µM; on the % scale 0 is the no-effect control and ±100 the full control effect. Summed up:
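Luminescent readout of CYP2C19 activity: luciferin product detected 20 min after adding detection reagent. Before that, compound and enzyme-substrate mix preincubated 10 min at room temperature; NADPH-regenerating system started a 1 h, 37C reaction. Ketoconazole as positive control.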

The target in assay [13] is Cytochrome P450 2C9 (Homo sapiens) (UniProt P11712). In words: Cytochrome P450 Family 2 Subfamily C Member 9 (CYP2C9) small molecule antagonists: luciferase reporter qHTS assay (AID 1671198). Further: nearly all actives have a fitted effect of over 50% in size. Further: potency means the concentration at half of the fitted maximal effect. On activity change, negative = inhibition: series mostly up to about 120 µM; on the % scale 0 is the no-effect control and ±100 the full control effect. Summed up: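 P450-Glo proluciferin substrate with CYP2C9 enzyme; 10 min RT preincubation, then NADPH regeneration 1 h at 37C; luciferin detection reagent 20 min RT, luminescence in relative luminescence units.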

The target of assay [14] is Cytochrome P450 1A2 (Homo sapiens) (UniProt P05177). In words: Cytochrome P450 Family 1 Subfamily A Member 2 (CYP1A2) small molecule antagonists: luciferase reporter qHTS assay (AID 1671199). Summed up:
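Steps: enzyme-substrate mix dispensed; test compounds and furafylline control pinned in; 10 min room temperature; NADPH regeneration solution added, 1 h; reaction stopped with luciferin detection reagent; luminescence read after 20 min.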

For assay [15], the target named is Cytochrome P450 3A4 (Homo sapiens) (UniProt P08684). In words: Cytochrome P450 Family 3 Subfamily A Member 4 (CYP3A4) small molecule antagonists: luciferase reporter qHTS assay (AID 1671201). Further: nearly all actives have a fitted effect of over 50% in size. Further: potency means the concentration at half of the fitted maximal effect. The essentials:
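P450-Glo CYP3A4 luminescent assay: compounds preincubated 10 min at room temperature with enzyme and proluciferin substrate, NADPH regeneration added, 1 h room-temperature reaction, stopped with luciferin detection reagent; luminescence read after 20 min. Ketoconazole positive control.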

In assay [16] the target is Voltage-gated inwardly rectifying potassium channel KCNH2 (Homo sapiens) (UniProt Q12809). In words: Human Ether-a-go-go-Related Gene (hERG) channel small molecule antagonists: fluorescence cell-based qHTS assay (AID 1671200). Further: nearly all actives have a fitted effect of over 50% in size. Further: potency means the concentration at half of the fitted maximal effect. The essentials:
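hERG-U2OS cells plated overnight at 37 C, loaded with FluxOR II dye 1 h at RT in dark; after 10 min, thallium stimulus added. Fluorescence (480/540 nm) read kinetically for 2 min at 1 s intervals.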
(hERG is a cardiac potassium channel; its block is linked to QT prolongation.)

Structures are written as SMILES. “And” between values parts separate entries of the source, which are not always exact repeats. Identical values can stand only once. Results filed as inconclusive are left out. More than one record can exist for a structure, and the calls need not agree. The source made the active and inactive calls. Unless noted, the call rests on the fitted dose curve; in most records, active means well fitted curve in the direction sought with a large enough effect in the repeat runs; inconclusive means weak or mixed curves; inactive means no such curve, though single readings can be large; an effect the other way counts as inactive or inconclusive.

Cytochrome P450 1A2 (Homo sapiens), sequence (P05177 whole entry, looked up): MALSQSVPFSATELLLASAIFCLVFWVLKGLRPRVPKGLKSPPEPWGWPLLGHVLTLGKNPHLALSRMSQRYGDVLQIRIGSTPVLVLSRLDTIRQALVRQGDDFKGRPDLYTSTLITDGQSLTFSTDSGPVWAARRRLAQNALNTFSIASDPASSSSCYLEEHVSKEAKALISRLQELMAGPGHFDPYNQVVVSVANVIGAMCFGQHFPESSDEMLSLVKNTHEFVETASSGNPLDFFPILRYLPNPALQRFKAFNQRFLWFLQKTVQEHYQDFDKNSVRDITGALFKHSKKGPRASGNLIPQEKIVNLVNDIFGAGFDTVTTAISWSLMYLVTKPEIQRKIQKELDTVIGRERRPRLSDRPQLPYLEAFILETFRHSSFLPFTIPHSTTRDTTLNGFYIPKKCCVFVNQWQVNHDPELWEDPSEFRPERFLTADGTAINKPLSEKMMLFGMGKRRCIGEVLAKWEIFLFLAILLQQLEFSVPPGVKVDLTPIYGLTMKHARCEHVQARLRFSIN
Acetylcholinesterase (Homo sapiens), sequence (P22303 whole entry, looked up): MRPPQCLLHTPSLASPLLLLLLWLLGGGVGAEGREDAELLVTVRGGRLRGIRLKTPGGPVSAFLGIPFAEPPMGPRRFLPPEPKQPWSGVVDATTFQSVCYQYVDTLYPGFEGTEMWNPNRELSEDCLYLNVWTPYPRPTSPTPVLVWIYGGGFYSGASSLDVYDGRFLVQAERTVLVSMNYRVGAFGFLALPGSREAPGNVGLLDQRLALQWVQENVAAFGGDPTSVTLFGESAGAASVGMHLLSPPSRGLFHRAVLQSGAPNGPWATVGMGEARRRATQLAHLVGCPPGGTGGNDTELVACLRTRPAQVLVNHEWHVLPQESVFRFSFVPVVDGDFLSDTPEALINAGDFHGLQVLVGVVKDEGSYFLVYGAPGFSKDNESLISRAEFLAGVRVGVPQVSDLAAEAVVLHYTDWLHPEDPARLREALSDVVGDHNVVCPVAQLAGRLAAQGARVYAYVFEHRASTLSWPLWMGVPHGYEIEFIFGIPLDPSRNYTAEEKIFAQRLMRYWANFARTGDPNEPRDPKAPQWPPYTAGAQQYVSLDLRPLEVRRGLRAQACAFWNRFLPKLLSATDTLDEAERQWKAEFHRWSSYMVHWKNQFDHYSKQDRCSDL
Cytochrome P450 2C19 (Homo sapiens), sequence (P33261 whole entry, looked up): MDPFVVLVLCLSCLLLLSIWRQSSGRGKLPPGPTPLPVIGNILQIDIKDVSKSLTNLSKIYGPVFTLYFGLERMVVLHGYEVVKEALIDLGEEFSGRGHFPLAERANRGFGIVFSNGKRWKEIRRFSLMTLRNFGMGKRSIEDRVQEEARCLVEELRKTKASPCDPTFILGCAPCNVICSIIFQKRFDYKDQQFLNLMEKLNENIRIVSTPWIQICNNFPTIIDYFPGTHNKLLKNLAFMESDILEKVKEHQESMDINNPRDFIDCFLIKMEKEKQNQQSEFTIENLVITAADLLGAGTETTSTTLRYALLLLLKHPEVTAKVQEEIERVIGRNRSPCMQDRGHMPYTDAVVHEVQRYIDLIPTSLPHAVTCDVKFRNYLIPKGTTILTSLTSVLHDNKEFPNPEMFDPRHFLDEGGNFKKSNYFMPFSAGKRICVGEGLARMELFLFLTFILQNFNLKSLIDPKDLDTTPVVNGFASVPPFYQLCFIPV
Cytochrome P450 3A4 (Homo sapiens), sequence (P08684 whole entry, looked up): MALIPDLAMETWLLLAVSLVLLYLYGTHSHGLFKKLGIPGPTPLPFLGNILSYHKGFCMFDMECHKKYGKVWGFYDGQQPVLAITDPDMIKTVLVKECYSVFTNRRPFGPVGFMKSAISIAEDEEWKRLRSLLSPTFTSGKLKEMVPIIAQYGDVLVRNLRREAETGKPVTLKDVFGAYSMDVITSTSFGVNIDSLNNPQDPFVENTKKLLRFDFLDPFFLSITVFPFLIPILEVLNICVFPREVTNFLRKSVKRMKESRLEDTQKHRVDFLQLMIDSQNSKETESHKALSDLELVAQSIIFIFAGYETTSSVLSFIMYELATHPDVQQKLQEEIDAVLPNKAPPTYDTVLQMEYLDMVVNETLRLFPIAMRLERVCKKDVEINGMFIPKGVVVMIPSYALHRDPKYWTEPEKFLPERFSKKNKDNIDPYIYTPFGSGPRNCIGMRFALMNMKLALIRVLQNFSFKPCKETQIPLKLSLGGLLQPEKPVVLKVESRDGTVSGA
Nuclear receptor subfamily 1 group I member 2 (Homo sapiens), sequence (O75469 whole entry, looked up): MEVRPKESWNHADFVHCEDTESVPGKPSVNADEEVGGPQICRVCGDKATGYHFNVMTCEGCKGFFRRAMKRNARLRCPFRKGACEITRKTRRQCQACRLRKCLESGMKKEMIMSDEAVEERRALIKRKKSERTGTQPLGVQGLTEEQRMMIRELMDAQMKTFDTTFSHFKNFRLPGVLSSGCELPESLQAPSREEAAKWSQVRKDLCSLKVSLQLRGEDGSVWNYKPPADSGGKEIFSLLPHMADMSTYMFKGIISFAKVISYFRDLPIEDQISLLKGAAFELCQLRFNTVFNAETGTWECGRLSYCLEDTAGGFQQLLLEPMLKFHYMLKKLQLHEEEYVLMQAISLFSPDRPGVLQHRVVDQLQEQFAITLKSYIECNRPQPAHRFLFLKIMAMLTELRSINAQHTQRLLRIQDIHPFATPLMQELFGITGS
Cytochrome P450 2D6 (Homo sapiens), sequence (P10635 whole entry, looked up): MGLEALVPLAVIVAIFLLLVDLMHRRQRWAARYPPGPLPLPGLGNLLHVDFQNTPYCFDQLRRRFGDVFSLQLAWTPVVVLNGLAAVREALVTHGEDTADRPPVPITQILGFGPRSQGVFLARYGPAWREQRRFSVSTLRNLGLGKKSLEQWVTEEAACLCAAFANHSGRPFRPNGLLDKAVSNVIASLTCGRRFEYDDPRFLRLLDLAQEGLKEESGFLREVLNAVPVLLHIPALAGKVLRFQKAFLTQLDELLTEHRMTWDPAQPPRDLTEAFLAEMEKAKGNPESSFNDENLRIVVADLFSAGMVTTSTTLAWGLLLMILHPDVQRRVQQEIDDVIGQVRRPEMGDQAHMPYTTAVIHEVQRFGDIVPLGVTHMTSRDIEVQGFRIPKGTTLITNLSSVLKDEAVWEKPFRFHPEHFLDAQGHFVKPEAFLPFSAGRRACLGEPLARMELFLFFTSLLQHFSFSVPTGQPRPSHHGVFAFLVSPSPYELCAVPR
Cytochrome P450 2C9 (Homo sapiens), sequence (P11712 whole entry, looked up): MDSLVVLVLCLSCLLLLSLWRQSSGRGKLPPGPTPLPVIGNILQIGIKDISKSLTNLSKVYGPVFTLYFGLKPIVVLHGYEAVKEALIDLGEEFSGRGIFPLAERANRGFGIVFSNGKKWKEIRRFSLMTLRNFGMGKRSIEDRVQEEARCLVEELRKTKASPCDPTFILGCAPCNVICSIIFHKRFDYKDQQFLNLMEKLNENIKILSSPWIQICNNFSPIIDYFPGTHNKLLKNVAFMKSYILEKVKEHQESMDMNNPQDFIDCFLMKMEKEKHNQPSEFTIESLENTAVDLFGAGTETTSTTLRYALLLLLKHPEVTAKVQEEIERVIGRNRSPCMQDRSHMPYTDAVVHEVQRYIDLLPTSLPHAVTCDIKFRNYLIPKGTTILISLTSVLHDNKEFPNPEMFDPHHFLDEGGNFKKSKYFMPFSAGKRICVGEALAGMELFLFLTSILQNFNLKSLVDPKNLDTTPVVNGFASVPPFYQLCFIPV
Voltage-gated inwardly rectifying potassium channel KCNH2 (Homo sapiens), sequence (Q12809 whole entry, looked up): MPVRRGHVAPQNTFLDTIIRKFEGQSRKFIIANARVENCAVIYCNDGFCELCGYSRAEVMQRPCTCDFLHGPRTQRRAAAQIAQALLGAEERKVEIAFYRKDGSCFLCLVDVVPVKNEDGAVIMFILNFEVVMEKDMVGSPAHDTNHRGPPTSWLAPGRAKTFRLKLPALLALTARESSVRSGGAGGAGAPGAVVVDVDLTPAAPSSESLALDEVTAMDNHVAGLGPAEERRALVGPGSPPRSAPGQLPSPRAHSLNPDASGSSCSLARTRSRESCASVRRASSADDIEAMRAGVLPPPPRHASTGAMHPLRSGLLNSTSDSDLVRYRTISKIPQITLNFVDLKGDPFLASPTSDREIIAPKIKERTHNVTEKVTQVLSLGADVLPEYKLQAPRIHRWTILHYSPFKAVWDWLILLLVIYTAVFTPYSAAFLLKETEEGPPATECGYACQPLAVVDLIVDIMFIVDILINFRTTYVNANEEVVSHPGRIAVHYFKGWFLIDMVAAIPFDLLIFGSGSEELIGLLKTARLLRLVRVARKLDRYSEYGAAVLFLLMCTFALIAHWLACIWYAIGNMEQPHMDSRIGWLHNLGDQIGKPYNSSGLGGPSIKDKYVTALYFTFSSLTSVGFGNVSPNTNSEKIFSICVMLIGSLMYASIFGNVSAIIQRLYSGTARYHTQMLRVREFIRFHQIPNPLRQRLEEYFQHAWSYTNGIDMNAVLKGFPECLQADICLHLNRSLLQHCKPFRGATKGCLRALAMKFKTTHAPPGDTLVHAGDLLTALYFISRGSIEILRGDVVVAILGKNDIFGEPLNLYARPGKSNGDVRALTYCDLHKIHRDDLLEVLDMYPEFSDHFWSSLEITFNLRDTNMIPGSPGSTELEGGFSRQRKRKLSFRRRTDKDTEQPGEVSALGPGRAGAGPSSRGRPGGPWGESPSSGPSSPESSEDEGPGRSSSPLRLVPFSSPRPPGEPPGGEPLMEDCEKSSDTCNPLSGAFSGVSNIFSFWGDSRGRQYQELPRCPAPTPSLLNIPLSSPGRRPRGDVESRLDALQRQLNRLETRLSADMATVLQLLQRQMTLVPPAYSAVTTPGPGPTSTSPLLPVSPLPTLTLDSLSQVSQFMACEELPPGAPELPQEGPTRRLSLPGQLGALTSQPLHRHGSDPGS

As to `CC(C)(c1ccccc1)c1ccc(O)c(C(C)(C)c2ccccc2)c1`, the Potency is 35.5 µM (active) and 48.6 µM (active) in assay [1]; 42.9 µM (active) and 68.6 µM (active) in [2]; 30.4 µM (active) and 43.3 µM (active) in assay [3]; 27.1 µM (active) and 61.1 µM (active) in [4]; 54 µM (active) in [5]; 1.92 µM (active) and 3.86 µM (active) in assay [6]. For the same compound, the Potency was 25 µM (active) and 35.6 µM (active) in assay [11]; 5.59 µM (active) and 3.56 µM (active) in assay [12]; 3.96 µM (active) and 2.83 µM (active) in assay [13]; 35.3 µM (active) and 35.6 µM (active) in [14]; 8.86 µM (active) and 6.33 µM (active) in [15]. Moreover, the Potency result in assay [7], in assay [8], in assay [9] and in assay [10] was “inactive” throughout.

For the compound `CC(C)CON=O`, the Potency result in [1], in assay [2], in [3], in assay [4], in assay [5] and in assay [6] was “inactive” throughout. The Potency entry in [7], in assay [8], in assay [9], in assay [10], in [12] and in assay [13] was “inactive” throughout. The Potency entry in [16] and in assay [15] was “inactive” in each case. The activity change, negative = inhibition in assay [11] was 2.15% [at 23.6 µM] (inactive).

As for `CCOP(=S)(OCC)SCSC(C)(C)C`, the Potency entry in assay [1], in assay [2], in [3], in [4], in assay [5] and in assay [7] was “inactive” in each case. Also, the Potency entry in [8], in assay [9], in [11] and in assay [16] was “inactive” in each case. Further, the Potency in assay [6] was 61.6 µM (active) and inactive; in assay [10] it was 40.2 µM (active) and 56.4 µM (active); in assay [12], 9.01 µM (active) and 3.17 µM (active); in assay [13], 32 µM (active) and 14.2 µM (active); in [14], 39.9 µM (active); in assay [15] it was 12.7 µM (active) and 7.1 µM (active).

For the compound `O=NN(c1ccccc1)c1ccccc1`, the Potency entry in assay [1], in assay [2], in assay [3], in assay [4], in [5] and in assay [6] was “inactive” throughout. Besides, the Potency result in [7], in [8], in [9], in assay [10], in assay [16] and in assay [15] was “inactive” each time. For the same compound, the Potency was 21.9 µM (active) and inactive in [11]; 39 µM (active) and 35.6 µM (active) in assay [12]; 34.8 µM (active) and 63.3 µM (active) in assay [13]; 34.8 µM (active) in assay [14].

On to `CN(C)c1ccccc1`, for which the Potency entry in [1], in [2], in [3], in assay [4], in [5] and in [6] was “inactive” in each case. Also, the Potency entry in assay [7], in [8], in assay [9], in [10], in assay [11] and in assay [13] was “inactive” each time. Also, the Potency entry in assay [16] was “inactive”. Also, the Potency in assay [12] is 29 µM (active) and 41.6 µM (active); in assay [15], 32.5 µM (active) and inactive.

Consider `OC(c1ccc(Cl)cc1)(c1cncnc1)c1ccccc1Cl` (stereo unspecified), for which the Potency result in assay [1], in assay [2], in assay [4], in assay [7], in assay [8] and in assay [9] was “inactive” throughout. Also, the Potency result in assay [10] is “inactive”. For the same compound, the Potency in assay [3] was 62.2 µM (active); in assay [6], 31.2 µM (active) and 30.6 µM (active); in assay [11], 36.2 µM (active) and 35.6 µM (active); in assay [12], 229 nM (active) and 283 nM (active); in [13] it was 7.23 µM (active) and 6.33 µM (active); in [16] it was 49.8 µM (active) and 54.9 µM (active). Also, the Potency in assay [15] was 182 nM (active) and 224 nM (active).
